This passage reports MAPPIT interaction score results from the supplement of paper PMC10105736.

Common to all, as to test: MAPPIT interaction score (arbitrary units); higher = stronger binary interaction signal, active = hit call of the paper
In one assay the target is CG5062. The note with it: MAPPIT configuration: N-N; pair source set: Curagen_low_conf.
The target of a further assay is slmo. The note with it: MAPPIT configuration: N-N; pair source set: Curagen_high_conf.
Another assay has as its target CG5174. Conditions: MAPPIT configuration: N-N; pair source set: Curagen_high_conf;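 active = MAPPIT score above the 99th percentile of random reference set scores in the same batch; inactive = at or below it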.
The target in the next assay is CG5708. The note with it: MAPPIT configuration: N-C; pair source set: screen_4.
A further assay concerns the target Polr3F. The note with it: MAPPIT configuration: N-C; pair source set: screen_3.
A further assay deals with hale. Conditions: MAPPIT configuration: N-N; pair source set: screen_1.
A further assay concerns the target pasi2. Conditions: MAPPIT configuration: N-N; pair source set: Lit-BS-16.
The next assay has as its target CG4860. Conditions: MAPPIT configuration: N-N; pair source set: Curagen_high_conf.
Another assay concerns the target CG5662. Conditions: MAPPIT configuration: N-N; pair source set: screen_2.
In the next assay the target is CG4853. Conditions: MAPPIT configuration: N-N; pair source set: Curagen_low_conf.
The next assay deals with CG4789. The note with it: MAPPIT configuration: N-N; pair source set: Lit-BS-16.
A further assay deals with PVRAP. Conditions: MAPPIT configuration: N-N; pair source set: Lit-BS-16.
A further assay has as its target CG5854. The note with it: MAPPIT configuration: N-N; pair source set: Curagen_high_conf.
For the next assay, the target named is Zip88E. Conditions: MAPPIT configuration: N-N; pair source set: Lit-BS-16.
The target of a further assay is CG4884. Conditions: MAPPIT configuration: N-N; pair source set: Finley_Y2H.
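Note: HEK293T cells with Epo stimulation, STAT-responsive firefly luciferase reporter, fold induction versus unstimulated cells divided by the larger fold induction of two negative controls lacking either bait or prey.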

B1: IntS10 (protein)
chain: MPSQEENELYMVKEAQRLRKSDPCAAMAWIITAKTLYPNAFNLQYEAYLLERDAQNYEEAAKCFSAIATNFQNQHTELWQEINSLTNALRNENETTPEHEFYVKMYKHLTPEVQHNIFMHTINHSADNLERIYIYILMFNKFPKSAITQAPRLLEMLAEGMKTEPDLYQRILVEEVLPMIQNKPPELSPNLACRLYTSSLEFYLRQIMDESDTADAWKNIFKVLMICGQMMGWEPFLPFSKHVNQNVYWEKLVDILSGSPAGSSQVLFYATTLFIYSLHGYIRNCKLRIEDADVTHVLVEGFMEWSPEGDGSEVPSMEPPKFSLTTAISPELSKAFLHAAQCWQLLNTDQFQRDFSQLMLALPLAPWISRFLFDLAIYFGHRDEANKLMADMTTQSSLVQSLQILSLNLMQGSMTLQGFQCILKILSELPTTQGQLLENMSLKGHRHMVFLPLTRSALVQYCVGAIISRLSRKVFEPNVPDRLLGDILVLQQLNLLNDVLLTQQIFNLIKQRKSFNLRTLSTYIINIDLLEELSHIWNSQQEDNFELTSSPNSSGTPTATTVAGGSQSRRIGTRGADKGARDEFRAITRQQIARCNENVITLLANFINQEHLMLAQHIFGISQPVETIVIK
In the case of B1, the MAPPIT interaction score with CG5062 is -0.102 (inactive); in the assay with slmo, 1.15 (inactive).

B2: rad50 (protein)
chain: MSSIESLSIQGIRSFGTYADDLQSIKFSSPVTLILGENGCGKTTVVECLKYALTGECPPGSDRGKSFVHDPKIFGLNEVLAQIKMQVRDRRGAQVSICRTMKVSKKRNKMSFETMDSTINFLTGAGQSKREKQDSLSGRSVDIDVAISDFMGVSKAIINNVLFCHQEDSSWPLDESKKLKEKFDAIFGITEYNKALDKIIKLRKEAMEELKIKEANIKHVAYLKQEMEVKTLNLQKAQRKCDAIKAQCSECEEEMKPIEARLVEIRNVEFEIGKYQAQKVEMDTKHKNCKDQISTLTLKIKKPFRGTLDELDQEISNFDQRMLEMRQKRTEVEGDLSQIKRSSVAEQEKLGTQDRKHCLAKQRHQSELACRAQLLKRVKEFCRELHIPIDCDLVEQPEKMGEVLRDIEAMIITKHCEITEIVEQNEKADRSRQVKIDELRIELTKSEQSVTAQEKQRESSKRESETLGVEIKKIETSMQDLKKLEKEINEVNELYESATKNIDQQAIKDAIARKKASIAENQIQFKKLDEQLTFLGSMAKLVAECSLKQKELDKKNQEVHRVRSRHSDHFGKLFKEPITCNYRRSMQVVYEKLRREIQELNEKANTQKLKEQSYEIKRKNLISDISRMEKELKDSEELIYQKCRSTPYDDLLERSKTTISKLQFDHGALKSSEALYKKYIQKMDEEPSCPLCHHNMTSDEACDLTSELTDEIQKLPDNITRAEKALKAEQIKYENLLQLKPTILKVKELKDSLPQKKEELKKVEELLGDSVSEYETLIALIGEPTHNMELANSMMGDMSLLDEALKDSARLTKDLDLQKGQLPASYDSSVSMDDLQAEKSKVSKELETERKELESAQNAVQQQMDALNRLREKKNSLKDRQIHLREGLQSLPQLKERLEKLNSFLTTVASEISELKAKIQPLKLNLRAAIEEKERLKKSESEKLAQLNSKYNSYKSTDHDIQRLNKEAEDYAKLDLRNEIKKLDEIIMASKDKLRKLEAEISLKTDELETIKTECSNQQTVERDLKDNRELKQLEDKEAKLRESCQVLDKQLGNLDFHSVSKEKVNLTKQRDKATVRKGELLGQLGEIHSQVNKLQREIDEPRFKESLKNFRKANYEIEVTRLCIEDLGQYRLALEWALIQFHSEKMEMINRLIREYWRKIYRGNDIDYIQVKTDEVSSDASADRRKTYNYRVVQSKNYSEIEMRGRCSAGQRVLASLIIRLALAETFSSNCGVLALDEPTTNLDRANINSLCEALNCIVEERQSQSNFMLIIITHDENFVSSLGKITSYHRVFRNEECKSVIRRVEAGPSKKALIDQ
For the molecule B2, the MAPPIT interaction score with CG5174 is 0.0423 (inactive).

B3: H2.0 (protein)
chain: MLLHESAASMEQSMPENLSTHMYGECEVNPTLAKCPDPVNVDHELPTKESCASTTIVSTSPTSATSTTKVKLSFSVDRLLGSEPEESHRQSSSSPSTKSCCDGSILACCSFPHCFSQANAESRRFGHATLPPTFTPTSSHTYPFVGLDKLFPGPYMDYKSVLRPTPIRAAEHAAPTYPTLATNALLRFHQHQKQQHQQHHHHQHHPKHLHQQHKPPPHNSTTASALLAPLHSLTSLQLTQQQQRFLGKTPQQLLDIAPTSPAAAAAATSQNGAHGHGGGNGQGNASAGSNGKRKRSWSRAVFSNLQRKGLEIQFQQQKYITKPDRRKLAARLNLTDAQVKVWFQNRRMKWRHTRENLKSGQEKQPSAVPESGGVFKTSTPSGDGTPQEALDYSSDSCSSVDLSEQADEDDNIEINVVE
For the molecule B3, the MAPPIT interaction score with CG5708 was 2.81 (inactive); in the assay with Polr3F, 2.33 (inactive); in the assay with hale, 0.405 (inactive); in the assay with pasi2, 2.43 (inactive).

B4: Ndg (protein)
chain: MPTFGSKLLACLLLSSVILVSGQFEHYLDSLRASELYEFEDGSLGSIHLLPKGDSETIVLQLEQPIHFYGEQYEQLYINTNGILTFNSEFPEYLNQPFPLEYASIAAFYSNVDTSFSDEGTSISLFESKEQSILDRASSLVRYAFSSQSEFEARQVIVATWRNVGYFDSKTDRLNTFQVALIANEQSTFVQFIYPDGGLNWLQGETAGLGLPDIRAQAGFVAEDGRFYTLNGSGSENARFLSESTNLGVPGVWLFEVAPIENEQNVRSPDNAESLTESPALALSCQAHAHQCHEKAECHDKAEGYCCVCGSGFYGNGKSCLANDQPIRVTGTLTGELNKQPVSEEAKLQSYVVTSEGRTYTTINPLTPELGAQLRLVLPLLTTVPWLFAKSVGGVANGYQLTGGVYTHVSRLQFDSGENLHVNQTFEGLNYWDQLSVKIEIYGEVPAVAADAVLILPDYVEEYTFERPGELKSVQVLNINITEEQRVLGLQVEQRILYRSCLRDDEADPSATKVLQKISKVALDYVERDQALRIGAMSKVGVTPESNACNDGTADCVENSVCVPYEDTYRCDCYHGFAAQLDERGVEVCLDIDECATGSHVCDENAVCDNTEGGFNCYCTEGFEGNGYRCLSNSTADNIEYPPAVEGQAEPTSEPSPNPSPYPDQGQDQEREREDDQYPQPNPYPYPEEQIPQHPDECYRCSKDADCYQGRCTCHEGFDGDGYTCTNICGHGEVWENGRCEPLLLERHDVDPLCDALGECRCPYGYELSEDSQRCTYVQEFDGERNADLIPCDVDENCHINATCNWYGQELRHICTCQPGFRGDGYNCDPISDDSCAIRPDICDVHADCVYEEHLGKSECQCQAGYTGNGFNCQLAAECQSAEHCGENAFCDDGVCRCQADFERDVSDRCVPAGRCGSVFCGSNAICKWDSAEGVQYCDCLDGYQGDALTGCTSKPLSCHVLNNCGIHATCEPTEDPANYECQCIAGFKGDGYVCIEEQNCLNNPTLCDMNAQCRSTNSGLVCVCNQGFFGNGSLCQERQHQDSDFLIVSQGVMIARVPLNGRNVRPISVAQMAIGLDKDCVEGRVYWGDISTKKIVSTKYDGTDLRPFITTDIESPEGIAIDVISRRLYWADSAKDTIEVASLDDPSLRAVIINKQLVNPRGIAVDPYREKLFWSDWDRESPKIEMSNLDGTGRELLLGKDDVTLPNSLVVLENSGEVCYADAGTKKVECIEPQNRQIRTISNELSYPFGITFTHDQFYWTDWTTKKVEIVDSLGARQTPIQPPFFGSHKMYGMTVVEQHCPQYQSPCQISNGGCTDSRLCLVNRQAPSGKSCKCTSASTGCTVLAPGY
Consider B4, for which the MAPPIT interaction score with CG4860 is -0.238 (inactive).

B5: CG9393 (protein)
chain: MEMQLGAMLYVYKGEYGLPSIDFECLRALCLLRFTRCPMDVQTSSNPLRSGAGKLPYLQIGNQKFAGYRQIKRVLDLEGYPIDAHLSTKQKHLSTAYANWVFTNLHAYYHYFLFGEPHNFDTTTRGLYAKRTPFPFNFYYPSSYQREACDVVQVMAGFDVNDKLDKHEGDYLVVNAKKVVNLLSRKLGRKVWFFGDTYSEFDAIVYSYLAIIFKIALPNNPLQNHIKGCQNLVNFINRITKDIFRIEGYSSVKLTKTPSGTEASLTASERKFLDSELNTKIVAGVGAVLAMGAFAAWRGIYNQLTTRSSTDYDGIDYEDDEMEEGLD
With B5, the MAPPIT interaction score in the assay with CG5662 was 4.82 (active).

B6: Rtca (protein)
chain: MDAEKMLEIDGSYLEGGGQALRNALSLSCILGKPVRVVKIRASRPSPGLSHQHLHGLNLLRDITNADVVGNYLLSSTVEFTPRTILDNTYRVETHTAASITLIYQMALPVLLFAGRPSRLIVSGGTNVDFAPPVEYMQEVLLPNLKHFGVSFDLKVQRYGFYPRGQGRCQLDVQPVTKLNSGKLVAFGRIKSVSGVAYCAGRLPVNIAIDMQQTAQREIHRLWPSQQCSIEPIKHSRQKAFHNGAGILMTVNTTSDVVLGASALGKKRIDGHVLGSEASCQLGDYMRKQVCVDDYMQDQLIIYMALAVGRSTMRTGKLTNHTRTAINVAEQMTGVKFDVAMEPGGQMLVSCKGLGHVNKLI
As for B6, in the assay with CG4853, the MAPPIT interaction score is 1.6 (inactive).

B7: Jupiter (protein)
chain: MAAYAAFKHVELYNVGKAKKRVLRPPGGGSSDIFGSEMPQTPRNVKNRMASNIFAAEKDNGVKNNVRQGAHRFYFIGDAPRRGQKTVDSHSRLFGEPTRPITPGKNHMKSSIPFGQNTEAVAAQKLLTTNGHYNGKSGSVSSASSSVSSSTENLKMNSGSRSEGNPVTGEGYKVVANEYSQRQESSNGGTPVINKNRIPPGGYSSGLW
Take B7: the MAPPIT interaction score is 0.553 (inactive) with CG4789 and -1.6 (inactive) in the assay with PVRAP.

B8: pip (protein)
chain: MSLNAERSYKMKLRDVENAFKYRRIPYPKRSVELIALLAISCTFFLFMHTNKLNSRLKEMEVKLQPSEFSALGLTGNHISGHDAGKHDDINTLHGTYQYLKSTGQKVGYNVHDRRSSEEQLRTPTAHGHHHDHHSHHHHMHQQEKIDGHKHKASHDKQLAVPDNKHKEDEVHYEDDEDEVEENDDDLANDVGTTDSEGFNFKADLLNNTKYAEVDFVFFNRVPKVGSQSLMELMARLGKINGFTHARNKGSAHETIVMNKQRQNDLIADLLTRPKPHIYSQHIAYINFTRFHLPKPIYINLIRDPIDRIISWHYYIRAPWYYRDMQAKLGENAIPMPSEEFMNLDLDTCVRNHDPHCTFTQMQIKNPVGDHRRQTLFFCGMNQKLCMPFNSEAAMQKAKRTVETEYAVVGTWEDTNITLSVLEAYIPRYFRNAKVAYYLGKDRLSRVNRNNVTRIVSDETRLILRKNLTNEIEFYEFCKQRLYLQYAALSHGKRFGEDDYLLVPEQQNEYNEDY
In the case of B8, the MAPPIT interaction score in the assay with CG5854 was -0.136 (inactive); in the assay with Zip88E, 0.425 (inactive).

B9: nudE (protein)
chain: MESPPMFNSVEDECRYWKERSKQYHKEWTDVKQEYDEFVEQSREMEIEMDATLDQKQSIIKDLTAKLTMFERENESLKLKLESHGIDMSNMEKQLETVKKDRDTMKVYLRQLEQKNDDLERAHRILNESIENFEKMLDQAYEKNALLELEVDEKGLLQEKLQRLMDETRDLKQELNVKSRFTPVVNGTSVPTANDTNTVNSSMNSSASLPNGIVANGELVKHDNAVATRATSVSVNALNGSLVNRNEYNQQHSLKSDGDETEDVPREWSANAAATPLLPAIHTSGAGRTALLLAGCRVVWILQFSVIHKPQIRNPIT
For the molecule B9, the MAPPIT interaction score with CG4884 is 0.246 (inactive).
